# According to PubChem BioAssay (NCATS):
# Results filed as inconclusive are left out. A call without a number means that no potency is given here. Active and inactive are the calls of the source. Calls follow the shape of the dose curve; as a rule, active = well fitted inhibition curve with a large enough effect; inconclusive = small, poorly fitted or top-dose-only effect; inactive = flat fitted curve, though single readings scatter. Peptide text beside a SMILES is read from it.
# Legend:
# [1] = qHTS for identification of novel therapeutic agents for treatment of microphthalmiaassociated transcription factor (MiT) renal cell carcinoma (RCC) (AID 1963991); settings: CellTiter-Glo, 48 h, stronger effect = lower value
# Summary of the method: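 Three TFE3-fusion RCC lines (UOK109, UOK124, UOK145), 500 cells/well in complete medium, were treated with MIPE 4.0 compounds for 48 hours at 37 C. Viability was by CellTiter-Glo luminescence, normalized to DMSO (100%) and empty wells (0%); curves fitted over 11 concentrations.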
# [2] = qHTS profiling for inhibitors of Plasmodium falciparum proliferation (AID 504749); also: nearly all actives have a fitted effect of over 60% in size; also: potency is read from the fitted curve at half-maximal effect; settings: P. falciparum in erythrocytes, SYBR Green DNA, 72 h
# Summary of the method: (§1)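 Infected RBCs, 0.3% parasitemia/2.5% Hct final; cpd 72 h, 37 C, 5% CO2; lysis buffer with saponin/triton/SYBR Green I, o/n RT dark; FI 485/535; norm. to artemisinin (0.29 uM) and DMSO.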
# 3D7 = test: as above; settings: P. falciparum in erythrocytes, SYBR Green DNA, 72 h; series mostly up to 28.7 µM
# Summary of the method: as §1
# 7G8 = test: as above; settings: P. falciparum in erythrocytes, SYBR Green DNA, 72 h; series mostly up to 28.7 µM
# Summary of the method: as §1
# AA1029 = test: as above; settings: P. falciparum in erythrocytes, SYBR Green DNA, 72 h; series mostly up to 28.7 µM
# Summary of the method: as §1
# ATS189 = test: as above; settings: P. falciparum in erythrocytes, SYBR Green DNA, 72 h; series mostly up to 28.7 µM
# Summary of the method: as §1
# ATS95 = test: as above; settings: P. falciparum in erythrocytes, SYBR Green DNA, 72 h; series mostly up to 28.7 µM
# Summary of the method: as §1
# C2A = test: as above; settings: P. falciparum in erythrocytes, SYBR Green DNA, 72 h; series mostly up to 28.7 µM
# Summary of the method: as §1
# CP185 = test: as above; settings: P. falciparum in erythrocytes, SYBR Green DNA, 72 h; series mostly up to 28.7 µM
# Summary of the method: as §1
# AS120 = test: as above; settings: P. falciparum in erythrocytes, SYBR Green DNA, 72 h; series mostly up to 28.7 µM
# Summary of the method: as §1
# [3] = TFE3-RCC UOK109 viability, measured here: UOK109 Z-AUC
# [4] = TFE3-RCC viability, measured here: UOK124 Z-AUC
# [5] = TFE3-RCC viability, measured here: UOK145 Z-AUC
# [6] = at 12.8 µM (top of the series), parasite line A
# [7] = at 12.8 µM (top of the series), parasite line B
# [8] = at 28.7 µM (top of the series), parasite line A
# [9] = at 28.7 µM (top of the series), parasite line B
SMILES,"z-score [1, 3]","z-score [1, 4]","z-score [1, 5]","activity, negative = inhibition [2, 6]","activity, negative = inhibition [2, 7]",Potency (3D7),Potency (7G8),Potency (AA1029),Potency (ATS189),Potency (ATS95),Potency (C2A),Potency (CP185),Potency (AS120),"activity, negative = inhibition [2, 8]","activity, negative = inhibition [2, 9]",Potency ([2]; parasite line A),Potency ([2]; parasite line B)
Nc1cc(C(Cl)=C(Cl)Cl)c(S(N)(=O)=O)cc1S(N)(=O)=O,1.83,0.22,0.781,-2.96% (inactive),1.59% (inactive),inactive,inactive,inactive,inactive,inactive,inactive,inactive,,,,,
CCOc1cc(CC(=O)N[C@@H](CC(C)C)c2ccccc2N2CCCCC2)ccc1C(=O)O,0.724,0.688,0.737,4.74% (inactive),10.7% (inactive),inactive,inactive,inactive,inactive,inactive,inactive,inactive,inactive,,,,
O=C(O)c1cc(=O)c2c(OCC(O)COc3cccc4oc(C(=O)O)cc(=O)c34)cccc2o1,0.209,0.177,-0.326,,,inactive,inactive,inactive,inactive,inactive,inactive,inactive,inactive,8.12% (inactive),15.8% (inactive),,
CC1=C(C)C(=O)C(C(CCCCCC(=O)O)c2ccccc2)=C(C)C1=O (stereo not drawn),0.248,0.105,-0.311,,,,inactive,inactive,,inactive,,inactive,,-13.8% (inactive),-26.9% (inactive),,
CN(C)CCc1c[nH]c2ccc(Cn3cncn3)cc12,0.0634,0.723,0.764,,,inactive,inactive,inactive,inactive,inactive,inactive,inactive,inactive,15.9% (inactive),-0.428% (inactive),,
COc1ccc2cc([C@H](C)C(=O)O)ccc2c1,1.29,0.689,0.68,6.49% (inactive),-0.339% (inactive),,inactive,inactive,inactive,inactive,inactive,inactive,inactive,,,,
O=C(OC1C[C@H]2CC[C@@H](C1)[N+]21CCCC1)C(O)(c1ccccc1)c1ccccc1 (stereo partly drawn),0.286,0.765,0.653,,,,6.31 µM (active),2.51 µM (active),,,5.01 µM (active),2.82 µM (active),,,,,
CC(C)(S)[C@@H](N)C(=O)O,0.813,0.506,1.37,,,inactive,inactive,inactive,inactive,inactive,inactive,inactive,inactive,1.57% (inactive),-13.2% (inactive),,
NNc1nncc2ccccc12,-0.0991,0.525,0.517,-1.16% (inactive),-10.3% (inactive),,0.891 µM (active),inactive,3.55 µM (active),inactive,inactive,inactive,,,,,
CC(C)[C@H](N)C(=O)OCCOCn1cnc2c(=O)[nH]c(N)nc21,0.0968,0.361,0.522,,,inactive,,inactive,inactive,inactive,inactive,inactive,inactive,-1.13% (inactive),7.31% (inactive),,
COc1cc2c(cc1OC)C1CC(=O)C(CC(C)C)CN1CC2 (stereo not drawn),0.853,0.433,0.758,,,inactive,inactive,inactive,inactive,inactive,inactive,inactive,inactive,3.41% (inactive),0.311% (inactive),,
N=C(N)c1ccc2cc(OC(=O)c3ccc(N=C(N)N)cc3)ccc2c1,0.107,-0.0134,0.0541,,,,11.2 µM (active),,,,,,,,,,
Oc1ccc(OCc2ccccc2)cc1,1.11,0.685,1.26,-21.7% (inactive),-19.8% (inactive),,inactive,inactive,inactive,inactive,inactive,inactive,inactive,,,,
O=C(NCCO[N+](=O)[O-])c1cccnc1,1.2,0.824,0.646,,,inactive,inactive,inactive,inactive,inactive,inactive,inactive,inactive,22.6% (inactive),3.27% (inactive),,
CCC1=C(C)CN(C(=O)NCCc2ccc(S(=O)(=O)NC(=O)NC3CCC(C)CC3)cc2)C1=O (stereo not drawn),0.704,0.513,0.718,,,inactive,inactive,inactive,inactive,inactive,inactive,inactive,inactive,6.02% (inactive),7.16% (inactive),,
O=c1oc2cc(O)ccc2s1,0.879,0.455,1.32,,,inactive,,inactive,inactive,inactive,inactive,inactive,inactive,-2.41% (inactive),-10.3% (inactive),,
COC(=O)[C@H](Cc1ccccc1)NC(=O)[C@@H](N)CC(=O)O (H-Asp-Phe-OMe),0.591,0.672,0.618,,,inactive,inactive,inactive,inactive,inactive,inactive,inactive,inactive,5.55% (inactive),9.71% (inactive),,

SMILES,"z-score [1, 3]","z-score [1, 4]","z-score [1, 5]","activity, negative = inhibition [2, 6]","activity, negative = inhibition [2, 7]",Potency (3D7),Potency (7G8),Potency (AA1029),Potency (ATS189),Potency (ATS95),Potency (C2A),Potency (CP185),Potency (AS120),"activity, negative = inhibition [2, 8]","activity, negative = inhibition [2, 9]",Potency ([2]; parasite line A),Potency ([2]; parasite line B)
C[C@H](Cn1cnc2c(N)ncnc21)OCP(=O)(O)O,0.368,0.295,0.62,,,inactive,inactive,inactive,inactive,inactive,inactive,inactive,inactive,2.65% (inactive),3.87% (inactive),,
CCCCCCCCCCCCCCCCCCCCCCO,0.385,0.0399,0.476,,,inactive,inactive,inactive,inactive,inactive,inactive,inactive,inactive,-0.041% (inactive),-11.9% (inactive),,
Nc1cccc2c1CN(C1CCC(=O)NC1=O)C2=O (stereo not drawn),0.87,1.94,0.731,,,inactive,inactive,inactive,inactive,inactive,inactive,inactive,inactive,12.2% (inactive),5.27% (inactive),,
C=C(c1ccc(C(=O)O)cc1)c1cc2c(cc1C)C(C)(C)CCC2(C)C,0.216,-0.242,-0.306,,,,8.91 µM (active),inactive,inactive,inactive,inactive,inactive,inactive,-4.04% (inactive),4.75% (inactive),,
C=CCc1cc(OC)c(O)c(C(=O)NCCO)c1,0.957,0.641,1.25,,,inactive,inactive,inactive,inactive,inactive,inactive,inactive,inactive,6.75% (inactive),10.3% (inactive),,
Nc1ccn([C@@H]2O[C@H](CO)[C@@H](O)C2O)c(=O)n1 (stereo partly drawn),0.798,0.809,0.948,,,inactive,inactive,inactive,inactive,inactive,inactive,inactive,inactive,12.2% (inactive),0.749% (inactive),,
N[C@@H](Cc1cc(I)c(Oc2cc(I)c(O)c(I)c2)c(I)c1)C(=O)O,0.737,0.682,0.762,,,inactive,inactive,inactive,inactive,inactive,inactive,inactive,inactive,-3.11% (inactive),-2.18% (inactive),,
O=C(NC(Cc1cc(=O)[nH]c2ccccc12)C(=O)O)c1ccc(Cl)cc1 (stereo not drawn),,,,,,inactive,inactive,inactive,inactive,inactive,inactive,inactive,inactive,1.94% (inactive),-14.9% (inactive),,
CCCCCCCCOc1ccccc1C(=O)Nc1ccc(C(=O)OCC[N+](C)(CC)CC)cc1,,,,,,10 µM (active),12.6 µM (active),10 µM (active),,7.94 µM (active),12.6 µM (active),8.91 µM (active),,,,12.6 µM (active),10 µM (active)
Cn1c(NCCN(CCO)CCCc2ccc([N+](=O)[O-])cc2)cc(=O)n(C)c1=O,,,,,,inactive,,inactive,inactive,inactive,inactive,inactive,inactive,6.79% (inactive),16.9% (inactive),,
Cc1ccc(C)c(OCCCC(C)(C)C(=O)O)c1,,,,,,inactive,inactive,inactive,inactive,inactive,inactive,inactive,inactive,19.7% (inactive),9.1% (inactive),,
CCC[C@@H]1C[C@@H](C(=O)N[C@@H]([C@H]2O[C@H](SC)[C@H](O)[C@@H](O)[C@H]2O)[C@@H](C)O)N(C)C1,,,,,,,,,inactive,,,,,,,,
CN(C)C(=O)COC(=O)Cc1ccc(OC(=O)c2ccc(N=C(N)N)cc2)cc1,,,,,,inactive,inactive,inactive,inactive,inactive,inactive,inactive,inactive,-4.03% (inactive),4.45% (inactive),,
CCOC(=O)c1c(C)n(C)c2ccc(O)cc12,,,,,,inactive,inactive,inactive,inactive,inactive,inactive,inactive,inactive,15.4% (inactive),20.5% (inactive),,
Nc1nc(Cl)nc2c1ncn2[C@H]1C[C@H](O)[C@@H](CO)O1,,,,,,inactive,inactive,inactive,inactive,inactive,inactive,inactive,inactive,-3.94% (inactive),14.5% (inactive),,
C[C@]12CCC(=O)C=C1CC[C@@H]1[C@H]2[C@@H](O)C[C@@]2(C)[C@H]1CC[C@]2(O)C(=O)CO,,,,,,inactive,inactive,inactive,inactive,inactive,inactive,inactive,inactive,9.9% (inactive),19.1% (inactive),,
CCCc1cc(=O)[nH]c(=S)[nH]1,,,,,,inactive,inactive,inactive,inactive,inactive,inactive,inactive,inactive,3.45% (inactive),5.92% (inactive),,
